# Unmarked numbers belong to inactive results. Records with an inconclusive call do not appear. Entries that show only a call come without a potency. Active and inactive are the calls of the source. Unless noted, calls come from the whole dose curve.
# Assays:
# [1] = target: Thyrotropin receptor (Homo sapiens) (UniProt P16473); experiment: qHTS assay to identify small molecule agonists of the thyroid stimulating hormone receptor (TSHR) signaling pathway (AID 1224843); note: nearly all actives have a fitted effect of over 45% in size
# Summary of the method: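 Agonist activity read as cAMP rise via d2/cryptate HTRF competition, 1 h room-temperature detection, in HEK293 cells expressing TSHR. Fifteen-point titrations, each run in triplicate, with a 30 min room-temperature incubation beforehand.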
# [2] = qHTS assay to identify small molecule agonists of the hypoxia (HIF-1) signaling pathway - cell viability counter screen (AID 1224844); note: nearly all actives have a fitted effect of over 50% in size
# Summary of the method: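 Same wells as the HIF-1 reporter screen; ME-180 cells carrying HRE-bla, 17 hr treatment at 37C; CellTiter-Glo luminescence read after 30 min at room temperature.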
# [3] = qHTS assay to identify small molecule agonists of H2AX (AID 1224845; active = well fitted activation curve with a large enough effect in the signal ratio in the repeat runs, not every such curve was filed as active; the % refers to the signal ratio)
# Summary of the method: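 Phospho-H2AX Ser139 measured by HTRF (ex 320 nm; em 665 and 620 nm) after 24 hr antibody incubation. Compounds, 15 concentrations, 0.76% DMSO, were applied to CHO-K1 cells for 3hr at 37C before lysis.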
# [4] = qHTS assay to identify small molecule agonists of the hypoxia (HIF-1) signaling pathway (AID 1224846; active = well fitted activation curve with a large enough effect in the signal ratio in the repeat runs, not every such curve was filed as active; the % refers to the signal ratio)
# Summary of the method: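 In ME-180 cells bearing an HRE-bla construct, 17 h treatment with DMSO-dissolved compounds at 37C was followed by CCF4-AM loading to quantify reporter induction.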
# [5] = qHTS assay to identify small molecule agonists of H2AX - cell viability counter screen (AID 1224847); note: nearly all actives have a fitted effect of over 30% in size; note: potency is the fitted concentration of half-maximal effect;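 for activity change, negative = cytotoxicity: wild-type CHO-K1 cells; top concentration of the series differs between compounds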
# Summary of the method: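 Cells plated first: CHO-K1, 1000 per well in 10% FBS medium, incubated overnight at 37C. Then 15-point compound titration added (final DMSO 0.76%) for 3 hr. Finally CellTiter-Glo added and luminescence read.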
# [6] = qHTS RealTime-Glo MT Cell Viability Assay in HepG2 cells - 24 hour (AID 1224867; active = well fitted curve in the direction sought with a large enough effect in the repeat runs; an effect the other way counts as inactive or inconclusive; note: nearly all actives have a fitted effect of over 50% in size)
# Summary of the method: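 Viability was tracked continuously by NanoLuc luminescence from prosubstrate reduced by living HepG2 cells, at successive time points over 40 h of compound exposure. Cells with reagent were preincubated 5 h at 37 °C before compound addition.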
# [7] = qHTS RealTime-Glo MT Cell Viability Assay in HEK293 cells - 32 hour (AID 1224868; active = well fitted curve in the direction sought with a large enough effect in the repeat runs; an effect the other way counts as inactive or inconclusive; note: nearly all actives have a fitted effect of over 50% in size; note: potency is the fitted concentration of half-maximal effect; for activity change, negative = cytotoxic: top concentration of the series differs between compounds)
# Summary of the method: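 Viability tracked continuously by luminescence as live cells reduce a prosubstrate for NanoLuc; HEK293 cells preincubated 5 h, compound-treated at 37 C, and read at 0, 8, 16, 24, 32 and 40 h.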
# [8] = A CellTox Green Cytotoxicity Assay to monitor cytotoxicity in HEK293 cells - 0 hour (AID 1224869; active = well fitted curve in the direction sought with a large enough effect in the repeat runs; an effect the other way counts as inactive or inconclusive; note: nearly all actives have a fitted effect of over 50% in size)
# Summary of the method: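 Homogeneous no-lysis format: HEK293 cell suspension mixed with CellTox Green reagent, seeded, incubated 5 h at 37 C/5% CO2, then dosed by pintool with compound in DMSO.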
# [9] = qHTS assay to identify small molecule agonists of the estrogen related receptor (ERR) signaling pathway from Tox21 library (AID 1224849); conditions: ERR reporter cell line, ONE-Glo luciferase, 18 h; at 92.4 µM (top of the series) unless noted; note: nearly all actives have a fitted effect of over 15% in size
# Summary of the method: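 Reporter cells (ERR, NTP source) treated with Tox21 10K compounds 18 h, 37 C. Readout: ONE-Glo luminescence, 30 min RT.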
# [10] = qHTS assay to identify small molecule antagonists of the estrogen related receptor (ERR) signaling pathway from Tox21 library (AID 1224848; active = well fitted curve in the direction sought with a large enough effect in the repeat runs; an effect the other way counts as inactive or inconclusive; note: nearly all actives have a fitted effect of over 50% in size)
# Summary of the method: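 Luciferase luminescence (ONE-Glo, 30 min room temperature) was the read-out. Cells of the NTP-supplied ERR line, 2,000 per well, were given 6 h at 37 C before compound addition in DMSO and 18 h exposure at 37 C.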
# Sequence of Thyrotropin receptor (Homo sapiens) (P16473 whole entry, looked up): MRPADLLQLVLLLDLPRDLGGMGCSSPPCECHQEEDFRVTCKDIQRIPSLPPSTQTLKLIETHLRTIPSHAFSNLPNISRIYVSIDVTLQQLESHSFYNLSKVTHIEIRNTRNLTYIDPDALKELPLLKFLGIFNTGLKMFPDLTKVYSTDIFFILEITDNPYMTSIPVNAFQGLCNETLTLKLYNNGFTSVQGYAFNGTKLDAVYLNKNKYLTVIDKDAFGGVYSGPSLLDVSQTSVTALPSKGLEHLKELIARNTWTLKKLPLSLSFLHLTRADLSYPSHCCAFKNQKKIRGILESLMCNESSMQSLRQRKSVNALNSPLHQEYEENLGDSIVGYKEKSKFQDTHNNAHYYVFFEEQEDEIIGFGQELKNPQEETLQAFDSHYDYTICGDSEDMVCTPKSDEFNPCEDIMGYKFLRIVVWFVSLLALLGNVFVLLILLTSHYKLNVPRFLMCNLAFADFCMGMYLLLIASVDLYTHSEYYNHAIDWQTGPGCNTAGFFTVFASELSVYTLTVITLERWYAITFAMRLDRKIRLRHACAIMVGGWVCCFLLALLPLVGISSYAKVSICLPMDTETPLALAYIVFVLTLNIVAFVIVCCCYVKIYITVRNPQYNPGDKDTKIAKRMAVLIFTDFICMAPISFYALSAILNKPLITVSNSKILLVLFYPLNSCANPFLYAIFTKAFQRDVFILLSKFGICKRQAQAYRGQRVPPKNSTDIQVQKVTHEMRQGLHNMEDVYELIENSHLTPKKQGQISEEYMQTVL
compound,measurement,setting,value
CCCCCCCCCCCC[N+](C)(C)CCCS(=O)(=O)[O-],Potency,[1],inactive
same,Potency,[2],inactive
same,Potency,[3],inactive
same,outcome,[4],inactive
same,Potency,[5],inactive
same,Potency,[6],inactive
same,Potency,[7],inactive
same,Potency,[8],inactive
CC(=O)Oc1ccc2c(c1)CC[C@@H]1[C@@H]2CC[C@]2(C)[C@@H](O)CC[C@@H]12,Potency,[1],inactive
same,Potency,[2],inactive
same,Potency,[3],inactive
same,outcome,[4],inactive
same,Potency,[5],inactive
same,"activity change, positive = activation",[9],-29.3% [at 42.5 µM]
same,Potency,[6],inactive
same,Potency,[7],9.52 µM (active)
same,Potency,[8],inactive
CCCCC(CC)COC(=O)COc1ccc(Cl)cc1C (stereo not given),Potency,[1],inactive
same,Potency,[2],inactive
same,Potency,[3],inactive
same,outcome,[4],inactive
same,Potency,[5],inactive
same,Potency,[6],inactive
same,Potency,[7],inactive
same,Potency,[8],inactive
CCCCC(=O)O[C@]1(C(=O)CO)CC[C@H]2[C@@H]3CCC4=CC(=O)CC[C@]4(C)[C@H]3[C@@H](O)C[C@@]21C,Potency,[1],inactive
same,Potency,[2],inactive
same,Potency,[3],inactive
same,outcome,[4],inactive
same,Potency,[5],inactive
same,"activity change, positive = activation",[9],-22.8% [at 42.5 µM]
same,Potency,[6],inactive
same,Potency,[7],inactive
same,Potency,[8],inactive
CCOC(=O)OCC,Potency,[1],inactive
same,Potency,[2],inactive
same,Potency,[3],inactive
same,outcome,[4],inactive
same,Potency,[5],inactive
same,Potency,[6],inactive
same,Potency,[7],inactive
same,Potency,[8],inactive
CC1CN(c2cc3c(cc2F)c(=O)c(C(=O)O)cn3-c2ccc(F)cc2F)CCN1 (stereo not given),activation,[1],-2.32% [at 8.39 µM]
same,"activity change, negative = cytotoxicity",[2],5.19% [at 6.97 µM]
same,activation (H2AX phosphorylation),[3],-0.572% [at 14 µM]
same,activation,[4],0.362% [at 7.01 µM]
same,"activity change, negative = cytotoxicity",[5],1.23% [at 14 µM]
same,"activity change, negative = cytotoxicity",[6],4.21% [at 6.97 µM]
same,"activity change, negative = cytotoxic",[7],5.72% [at 6.97 µM]
same,cytotoxicity,[8],-3.88% [at 6.97 µM]
CCCCCCCCCOC(C)=O,Potency,[1],inactive
same,Potency,[2],inactive
same,Potency,[3],inactive
same,outcome,[4],inactive
same,Potency,[5],inactive
same,Potency,[6],inactive
same,Potency,[7],inactive
same,Potency,[8],inactive
CCCCCCCC/C=C\CCCCCCCC(=O)OC,Potency,[1],inactive
same,Potency,[2],inactive
same,Potency,[3],inactive
same,outcome,[4],inactive
same,Potency,[5],inactive
same,Potency,[6],inactive
same,Potency,[7],inactive
same,Potency,[8],inactive
Cc1cc(O)c(C(C)C)cc1Cl,Potency,[1],inactive
same,Potency,[2],inactive
same,Potency,[3],inactive
same,outcome,[4],inactive
same,Potency,[5],89.8 µM (active)
same,Potency,[6],inactive
same,Potency,[7],inactive
same,Potency,[8],inactive
CC(CCc1ccc2c(c1)OCO2)NN (stereo not given),Potency,[1],inactive
same,Potency,[2],inactive
same,Potency,[3],inactive
same,outcome,[4],inactive
same,Potency,[5],inactive
same,Potency,[6],inactive
same,Potency,[7],inactive
same,Potency,[8],inactive
CC1=CC(O)CC(C)(C)C1 (stereo not given),Potency,[1],inactive
same,Potency,[2],inactive
same,Potency,[3],inactive
same,outcome,[4],inactive
same,Potency,[5],inactive
same,"activity change, positive = activation",[9],1.93%
same,Potency,[6],inactive
same,Potency,[7],inactive
same,Potency,[8],inactive
O=C(O)c1ccc(CO)o1,Potency,[1],inactive
same,Potency,[2],inactive
same,Potency,[3],inactive
same,outcome,[4],inactive
same,Potency,[5],inactive
same,Potency,[6],inactive
same,Potency,[7],inactive
same,Potency,[8],inactive
CCOC(=O)/C=C/C(=O)O,Potency,[1],inactive
same,Potency,[2],inactive
same,Potency,[3],inactive
same,outcome,[4],inactive
same,Potency,[5],inactive
same,Potency,[6],inactive
same,Potency,[7],inactive
same,Potency,[8],inactive
CCCOc1ccc(S(=O)(=O)N2CCN(CC)CC2)cc1-c1nc2c(CC)n(Cc3ccccn3)nc2c(=O)[nH]1,Potency,[1],inactive
same,Potency,[2],inactive
same,Potency,[3],inactive
same,outcome,[4],inactive
same,Potency,[5],inactive
same,"activity change, positive = activation",[9],-21.4%
same,Potency,[6],inactive
Cc1ccnc2ccccc12,Potency,[1],inactive
same,Potency,[2],inactive
same,Potency,[3],inactive
same,outcome,[4],inactive
same,Potency,[5],inactive
same,Potency,[6],inactive
same,Potency,[7],inactive
same,Potency,[8],inactive
O=C(O)c1ccccc1NCCc1ccccc1,Potency,[1],inactive
same,Potency,[2],inactive
same,Potency,[3],inactive
same,outcome,[4],inactive
same,Potency,[5],inactive
same,Potency,[10],inactive
same,Potency,[6],inactive
same,Potency,[7],inactive
same,Potency,[8],inactive
CCC(C)(O)CCC=C(C)C (stereo not given),Potency,[1],inactive
same,Potency,[2],inactive
same,Potency,[3],inactive
same,outcome,[4],inactive
same,Potency,[5],inactive
same,Potency,[6],inactive
same,Potency,[7],inactive
same,Potency,[8],inactive
CCCOCCOCCO,Potency,[1],inactive
same,Potency,[2],inactive
same,Potency,[3],inactive
same,outcome,[4],inactive
same,Potency,[5],inactive
same,Potency,[6],inactive
same,Potency,[7],inactive
same,Potency,[8],inactive
O=C(O)c1cccc(O)c1,Potency,[1],inactive
same,Potency,[2],inactive
same,Potency,[3],inactive
same,outcome,[4],inactive
same,Potency,[5],inactive
same,Potency,[6],inactive
same,Potency,[7],inactive
same,Potency,[8],inactive
CCCCCCCCCCOS(=O)(=O)O,Potency,[1],inactive
same,Potency,[2],inactive
same,Potency,[3],inactive
same,outcome,[4],inactive
same,Potency,[5],inactive
same,Potency,[6],inactive
same,Potency,[7],inactive
same,Potency,[8],inactive
COCC(O)CO (stereo not given),Potency,[1],inactive
same,Potency,[2],inactive
same,Potency,[3],inactive
same,outcome,[4],inactive
same,Potency,[5],inactive
same,Potency,[6],inactive
same,Potency,[7],inactive
same,Potency,[8],inactive
Fc1ccccc1[C@@H](F)COC1CCC(Nc2ncnc3[nH]ncc23)CC1 (stereo not given in full),Potency,[1],inactive
same,Potency,[2],inactive
same,Potency,[3],inactive
same,outcome,[4],inactive
same,Potency,[5],101 µM (active)
same,Potency,[6],inactive
same,Potency,[7],21.9 µM (active)
same,Potency,[8],inactive
CC(=O)Nc1ccc(N)cc1,Potency,[1],inactive
same,Potency,[2],inactive
same,Potency,[3],inactive
same,outcome,[4],inactive
same,Potency,[5],inactive
same,Potency,[6],inactive
same,Potency,[7],inactive
same,Potency,[8],inactive
CC(C)(CCl)c1ccccc1,Potency,[1],inactive
same,Potency,[2],inactive
same,Potency,[3],inactive
same,outcome,[4],inactive
same,Potency,[5],inactive
same,Potency,[6],inactive
same,Potency,[7],inactive
same,Potency,[8],inactive
